# Assay outcomes deposited in PubChem by National Center for Advancing Translational Sciences (NCATS).
# FUS suppressor – FUS proteinopathy suppression in yeast. S. cerevisiae FUS-expressing, growth rescue, OD600, 24 h. actives 0.24% (n = 390,000). Potency, µM (doses to about 76.6 µM), hits mostly activators. AID 1347120;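 also: plate controls were DMSO vehicle for no effect and reference control for full effect; nearly all actives have a fitted effect of over 55% in size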
#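 Quantitative HTS measuring growth restoration of FUS-toxic yeast. Galactose-induced cells (OD 0.005) were exposed 24hr at 30C to compounds at several concentrations, then absorbance at 600 nm was recorded.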
# TSG101-PTAP inh – blocks PTAP/TSG101 interaction to inhibit HIV-1 budding; 340,000 tested, under 10 active; Fluorescence polarization, FITC-PTAP peptide / Tsg101 binding; Potency, µM (series often up to 115 µM), for inactives: top-dose activity change, negative = inhibition, most hits filed as inhibitors; AID 493005; active = well fitted inhibition curve with a large enough effect in the main read-out, with a control signal flat, not every such curve was filed as active; inconclusive = small, poorly fitted or top-dose-only effect, or effect the other way, or a change in a side signal; inactive = no such curve, though single readings can be large or run the other way; also: % of control where 0% means no effect
# Target sequence (Q99816 whole entry, looked up): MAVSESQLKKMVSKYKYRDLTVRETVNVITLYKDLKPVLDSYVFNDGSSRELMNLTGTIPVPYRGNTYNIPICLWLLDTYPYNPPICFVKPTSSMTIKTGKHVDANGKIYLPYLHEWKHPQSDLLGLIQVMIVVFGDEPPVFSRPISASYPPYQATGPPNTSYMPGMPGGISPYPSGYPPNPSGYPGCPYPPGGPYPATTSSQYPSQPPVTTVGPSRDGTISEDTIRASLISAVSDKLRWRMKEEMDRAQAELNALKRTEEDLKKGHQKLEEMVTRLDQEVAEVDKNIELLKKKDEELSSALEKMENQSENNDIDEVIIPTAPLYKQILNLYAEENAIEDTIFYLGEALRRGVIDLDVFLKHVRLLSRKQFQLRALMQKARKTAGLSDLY
#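 Steps: Tsg101 binding domain dispensed (10 uM final), compounds pinned in DMSO, FITC-labeled PTAP-motif peptide added (50 nM final); after 20 min binding at room temperature, polarization measured.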
# Abeta yeast res – compounds reversing amyloid beta toxicity in yeast; yeast expressing A-beta42, growth rescue, OD600, 48 h; response scale: 0% DMSO, 100% iron-clioquinol control; actives 0.063% (n = 410,000); Potency, µM (titrated, usually from 46.1 µM), actives largely listed as activators; also: nearly all actives have a fitted effect of over 55% in size
#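 Growth rescue measured by 600 nm absorbance after 48 h yeast culture at 30 C with compound. Values normalized between DMSO and an equimolar ferric chloride plus clioquinol control.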
# TDP-43 yeast inh – rescues yeast growth from TDP-43 toxicity; TDP-43 expressing yeast growth rescue, BacTiter-Glo, 24 h; actives 1.8% (n = 410,000); AID 652104; Potency, µM (doses to about 46.1 µM), inactives show at the top dose growth rescue (activation), most hits filed as activators; also: % of control where 0% means no effect; nearly all actives have a fitted effect of over 50% in size
#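 Yeast cells expressing TDP-43 under galactose induction are exposed to compounds for 24 hr at 30 deg C. BacTiter-Glo luminescence measures growth, so protective compounds score as activators.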
# aSyn rescue – inhibitors of alpha-synuclein toxicity in yeast. Yeast expressing alpha-synuclein, growth rescue, BacTiter-Glo, 24 h. Potency, µM (series often up to 46.1 µM), for the others: at the top dose growth rescue (activation), usual class: activators. actives 0.14% (n = 370,000). AID 652106; also: % of control where 0% means no effect; nearly all actives have a fitted effect of over 65% in size
#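 Screening used galactose-induced yeast with toxic alpha-synuclein levels, exposed to compound for 24 hr at 30 deg C. Cell growth, read with BacTiter-Glo luminescence, gave the measured signal.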
# * hit, by the source's call; i = inactive; ? = inconclusive; / = no result shown. Rows were chosen to be rich in hits. Some 2.1% of all compounds tested hit in one or more screens of this group. Unless noted, calls follow the shape of the dose curve; as a rule, active = well fitted curve in the direction sought with a large enough effect; inconclusive = small, poorly fitted or top-dose-only effect, or another doubt; inactive = no such curve, though single readings can be large; an effect the other way counts as inactive or inconclusive. Potency is read from the fitted curve at half-maximal effect.
SMILES,FUS suppressor,TSG101-PTAP inh,Abeta yeast res,TDP-43 yeast inh,aSyn rescue
O=C(Nc1ccc(F)c(Cl)c1)c1cc(C2CCCN(C(=O)c3cccs3)C2)on1 (centres undefined),i,/,i,22µM*,0%
N#Cc1c2ccccc2nc2ccccc12,i,-3%,i,11µM*,?
CC(C)(C)NCC(=O)N/N=C/c1ccc(OCc2ccccc2)cc1,i,0%,i,22µM*,4%
CCOc1cc(S(=O)(=O)NC2CCCC2)ccc1Cl,i,-6%,i,20µM*,0%
COc1ccc([C@H]2CC(=O)C=C(c3ccc(O)cc3)C2)cc1OC,i,-3%,i,14%,1%
Cc1ccccc1C(=O)Nc1ccccc1C(=O)NCc1ccccc1,i,-7%,i,11µM*,-14%
O=S1(=O)C=C(Sc2nc3ccccc3s2)c2ccccc21,i,-4%,i,2.2µM*,13%
CCOC(=O)c1ccc(CN(Cc2ccc(F)cc2)S(=O)(=O)c2ccc(F)cc2)cc1,?,/,i,8%,/
CC(=O)Nc1cccc(-c2nnc(SCC(=O)c3cc([N+](=O)[O-])ccc3Cl)o2)c1,13µM*,/,i,1%,0%
O=C(O)c1ccc(-c2ccc(O)c(F)c2)cc1,i,-5%,i,16µM*,12%
COC(=O)c1cnn(-c2ccc(C(=O)Nc3cccc(C(C)=O)c3)cc2)c1N,i,/,i,24%,/
CC1Nc2ncnc(N3CCc4ccccc4C3)c2N(Cc2ccc(Br)cc2)C1=O (centres undefined),?,-6%,i,11µM*,?
COc1ccc(/C(N)=N/OC(=O)CCC2CCCC2)cc1OC,i,-5%,i,?,1%
O=C(Cc1cccs1)NNC(=S)NC(=O)c1ccccc1,/,1%,?,22µM*,?
CC1(c2nnc(-c3ccc(F)cc3)o2)CC(c2c(Cl)cccc2Cl)=NO1 (centres undefined),i,2%,i,35µM*,-11%
O=C1Nc2ccccc2-c2nnnn2C1N1CCCCC1 (centres undefined),i,/,i,9%,0%
O=C(CCCCn1c(=O)c2ccccc2n(CC(=O)Nc2ccc(F)cc2F)c1=O)NCCc1ccccc1,i,/,i,2%,/
Cc1c(CC(=O)NCc2ccc(F)cc2)c(=O)oc2cc(O)c(Cl)cc12,i,/,i,20%,/
CC1Nc2ncnc(N3CCN(c4ccccc4)CC3)c2N(Cc2ccccc2)C1=O (centres undefined),i,-1%,i,12%,-5%
COc1cccc(NC(=O)c2sc3nc(C)c(C(=O)Nc4ccc(C)cc4C)c(-c4ccccc4Cl)c3c2N)c1,i,/,i,26%,/
COc1cccc(C(C)(O)c2nc(/C=C/c3ccccc3)cs2)c1 (centres undefined),i,/,i,25µM*,?
CC(C)c1ccc(Nc2c(-c3ccccc3O)nc3cnccn23)cc1,i,/,i,25µM*,/
COc1ccc(OCC(O)CNC(=O)c2ccc(Br)cc2)cc1 (centres undefined),i,-3%,i,27%,5%
O=C(NCc1ccco1)c1ccc(Oc2ccccc2)cc1,i,-3%,i,20µM*,0%
Cc1cccc(CS(=O)(=O)c2ncc(Cl)c(C(=O)Nc3c(C)cccc3C)n2)c1,?,-1%,i,?,2%
COc1cc2ccccc2cc1C(=O)N1CCN(C(C)=O)CC1,i,-3%,i,11%,-2%
COc1ccccc1-c1ccc2c(c1)C(C)(Cc1ccc(F)c(Cl)c1)C(=O)N2 (centres undefined),?,/,i,-2%,16%
CCc1nc2ccccc2c(C(=O)OCC(=O)N(C)Cc2ccccc2)c1C,i,-4%,i,35µM*,3%
Cn1c(=O)c(-c2ccccc2)c(O)c2ccccc21,i,-4%,i,20µM*,6%
COC(=O)c1ccc(NC(=O)CC2C(=O)N(c3ccc(Cl)cc3)C(=O)N2Cc2cccs2)cc1 (centres undefined),i,/,?,4%,/
